Source: a collection of fitness landscapes (doi:10.1126/science.1257360)
Over roughly 140,000 sequences, “enrichment ratio after two sorts for PhoP signalling” has its median near 0; the highest 2% begin near 11. Many of the other results were omitted from the sample, so the highest values are more common in it than they were.

B1: PhoQ; a variant is named by its letters at X, in order, P23837 (parent)
chain: MKKLLRLFFPLSLRVRFLLATAAVVLVLSLAYGMVALIGYSVSFDKTTFRLLRGESNLFYTLAKWENNKLHVELPENIDKQSPTMTLIYDENGQLLWAQRDVPWLMKMIQPDWLKSNGFHEIEADVNDTSLLLSGDHSIQQQLQEVREDDDDAEMTHSVAVNVYPATSRMPKLTIVVVDTIPVELKSSYMVWSWFIYVLSANLLLVIPLLWVAAWWSLRPIEALAKEVRELEEHNRELLNPATTRELTSLVRNLNRLLKSERERYDKYRTTLTDLTHSLKTPLXXLQXXLRSLRSEKMSVSDAEPVMLEQISRISQQIGYYLHRASMRGGTLLSRELHPVAPLLDNLTSALNKVYQRKGVNISLDISPEISFVGEQNDFVEVMGNVLDNACKYCLEFVEISARQTDEHLYIVVEDDGPGIPLSKREVIFDRGQRVDTLRPGQGVGLAVAREITEQYEGKIVAGESMLGGARMEVIFGRQHSAPKDE

Variants of: B1
Test: enrichment ratio after two sorts for PhoP signalling (ratio (wild type AVST 3.29)); higher = more functional
Conditions: with PhoP (E. coli)

Variant	enrichment ratio
KSTC	≤ 0.25
TSNK	≤ 0.25
KSSC	≤ 0.25
TSTC	17.2
TVTC	14.5
MMTC	≤ 0.25
NSSC	≤ 0.25
TSSC	12.8
TSSA	11.3
KSSA	≤ 0.25
FSSA	≤ 0.25
SPTC	≤ 0.25
NVLH	≤ 0.25
LSRG	≤ 0.25
REYW	≤ 0.25
PQTM	≤ 0.25
TVEK	13.3
PVEK	≤ 0.25
SPEK	≤ 0.25
PFML	≤ 0.25
SGNG	≤ 0.25
TKIV	11.9
TKIS	4.17
MKIM	≤ 0.25

Variant	enrichment ratio
TKIM	15.1
TKQV	4.75
AKIM	4.82
SEYW	≤ 0.25
QMAQ	≤ 0.25
QWLW	≤ 0.25
LLLD	≤ 0.25
NKIV	≤ 0.25
TKLS	19.9
AKLS	13.1
AILS	9.63
MKLS	≤ 0.25
AKLA	5.14
TKLA	4.75
QRQP	≤ 0.25
INTT	≤ 0.25
MEQI	≤ 0.25
TEQP	≤ 0.25
YYHN	≤ 0.25
TEQH	3.62
AQQM	≤ 0.25
NEQM	≤ 0.25
TEQM	17.8
TEQA	13.7

Variant	enrichment ratio
TEHN	11.9
TEQI	15
MEHN	≤ 0.25
NEQI	≤ 0.25
LPHR	≤ 0.25
ADGW	≤ 0.25
NDRR	≤ 0.25
IIAQ	≤ 0.25
SFDP	≤ 0.25
VFVP	≤ 0.25
WQIY	≤ 0.25
TEQN	34.8
ADQI	≤ 0.25
AQIY	24
AKQI	≤ 0.25
IQIY	≤ 0.25
TEGY	1.36
TEQY	12.5
TEYM	≤ 0.25
QEQY	≤ 0.25
AQQI	14.3
TEEN	3.06
DNYP	≤ 0.25
EFNV	≤ 0.25

Variant	enrichment ratio
FGIV	2.4
ALMP	≤ 0.25
MHTV	≤ 0.25
FMAD	≤ 0.25
GMNN	≤ 0.25
WNWL	≤ 0.25
KSTG	≤ 0.25
SGSI	15.9
STSI	8.26
SQSI	16.7
SSSR	≤ 0.25
SRSI	≤ 0.25
SSSK	≤ 0.25
TVTG	15.3
SSSI	15.2
SGDH	≤ 0.25
SPTG	≤ 0.25
SGSK	≤ 0.25
MQVF	1.6
KTET	≤ 0.25
FTCL	9.73
RLFE	≤ 0.25
YKMG	≤ 0.25
LISD	≤ 0.25

Variant	enrichment ratio
DDSI	≤ 0.25
SPSI	≤ 0.25
NVSI	≤ 0.25
TLSI	18.6
KSSI	≤ 0.25
SESI	12.7
VLSI	≤ 0.25
SESR	4.3
FSSI	0.692
TSSI	19.5
LLSI	≤ 0.25
TVSI	17.4
DSES	≤ 0.25
NHHT	≤ 0.25
VGTA	≤ 0.25
EQHP	≤ 0.25
LVPM	≤ 0.25
QFFS	≤ 0.25
TTNV	7.65
PFAG	≤ 0.25
DGGW	≤ 0.25
WLSI	≤ 0.25
SNSI	12.4
KLSI	≤ 0.25

Variant	enrichment ratio
SNSK	≤ 0.25
KYSI	≤ 0.25
SNSR	≤ 0.25
SLSI	12.7
RISI	≤ 0.25
SISI	19.1
MVAF	8.08
VNTQ	≤ 0.25
FEKW	≤ 0.25
RVKS	≤ 0.25
YPRG	≤ 0.25
SCSK	14.3
SCPI	15.2
SCPM	7.6
SCGD	≤ 0.25
SCPA	≤ 0.25
SCSR	6.9
PQKP	≤ 0.25
RTKL	≤ 0.25
YQFF	≤ 0.25
PSPG	≤ 0.25
QCWG	1.24
QCSN	17.6
GCSN	3.22

Variant	enrichment ratio
QCSG	32
GCSG	6.35
QCSK	≤ 0.25
YSWT	≤ 0.25
VTWY	≤ 0.25
LKQC	≤ 0.25
MYLH	≤ 0.25
YKYI	≤ 0.25
LTCQ	≤ 0.25
KDCA	≤ 0.25
ADCS	≤ 0.25
TDCQ	20.3
FDCQ	≤ 0.25
FDCA	≤ 0.25
TDCS	11.3
TDCI	≤ 0.25
TDCA	14.6
ERGV	≤ 0.25
TKWP	≤ 0.25
PTMY	≤ 0.25
ADMY	0.253
AGMY	20
NGMY	≤ 0.25
STMY	12.6

Variant	enrichment ratio
TGMY	12.7
RGMY	≤ 0.25
TKMY	24
HKMY	≤ 0.25
AIMY	6.62
SWMY	≤ 0.25
KYMY	≤ 0.25
ICMS	2.8
QRAT	≤ 0.25
FCCR	≤ 0.25
DASH	≤ 0.25
RNKS	≤ 0.25
TSMY	12.3
ATMY	7.37
TGME	≤ 0.25
WIMY	≤ 0.25
AEME	29.5
NEMY	≤ 0.25
AEYE	≤ 0.25
YTMY	≤ 0.25
NSMY	≤ 0.25
AEMY	20.4
KSMY	≤ 0.25
CTMY	42.4

Variant	enrichment ratio
NYYK	≤ 0.25
IYHP	≤ 0.25
HPGR	≤ 0.25
EGAD	≤ 0.25
VQVR	≤ 0.25
KMTK	≤ 0.25
RCAP	≤ 0.25
FMFM	≤ 0.25
MEMC	4.97
IEMC	12.9
TCMC	24.2
VCMC	1.73
TEMC	18.9
VPMC	≤ 0.25
TYMC	≤ 0.25
EEMC	≤ 0.25
VEMC	15.7
SRMC	≤ 0.25
VYMC	0.507
ITMC	≤ 0.25
DVLN	≤ 0.25
IGSC	≤ 0.25
SHAH	5.87
VCLL	6.51

Variant	enrichment ratio
FKPV	≤ 0.25
SYMC	≤ 0.25
SPMC	≤ 0.25
SLMC	3.3
SCMC	12.6
KAMC	≤ 0.25
KYMC	≤ 0.25
YAMC	≤ 0.25
NEMC	≤ 0.25
TAMC	14.6
QEMC	≤ 0.25
SIMC	19.4
SEMC	18
KIGP	≤ 0.25
VITT	≤ 0.25
TPNM	≤ 0.25
YGCE	≤ 0.25
NYTT	≤ 0.25
FHLQ	≤ 0.25
ESME	≤ 0.25
VRRK	≤ 0.25
PKDY	≤ 0.25
VMIQ	≤ 0.25
YFFH	≤ 0.25

Variant	enrichment ratio
WWTW	≤ 0.25
GPQA	≤ 0.25
IIMC	≤ 0.25
SAMC	18.1
STMC	8.81
EEMP	≤ 0.25
QQNV	≤ 0.25
YMKP	≤ 0.25
TWQM	≤ 0.25
MNQM	≤ 0.25
NNQM	30
NNCK	≤ 0.25
HAQM	≤ 0.25
LNQM	≤ 0.25
TNQM	14.3
TMQM	12.8
KMQM	≤ 0.25
VGDP	≤ 0.25
RAMR	≤ 0.25
YTYM	≤ 0.25
WMWP	≤ 0.25
TDIC	14.4
KDVC	≤ 0.25
SCIC	7.92

Variant	enrichment ratio
TDVG	4.14
STIC	13
YTIC	≤ 0.25
SDVG	1.53
KSIC	≤ 0.25
LTIC	≤ 0.25
SYVC	0.486
SDVC	11.5
TDVC	24.1
NESI	≤ 0.25
PFYL	≤ 0.25
GFIL	≤ 0.25
INEF	≤ 0.25
MTNK	≤ 0.25
IERL	≤ 0.25
MGNR	≤ 0.25
FHQW	≤ 0.25
WMHQ	≤ 0.25
VIIW	≤ 0.25
SDRC	≤ 0.25
SDIC	15.1
SYIC	0.411
VCHE	≤ 0.25
GIRT	≤ 0.25

Variant	enrichment ratio
ASRM	≤ 0.25
ASAM	20.2
ASGM	22.7
ASGD	≤ 0.25
ASDH	≤ 0.25
ASPM	0.773
ASTM	12.3
ASWM	≤ 0.25
ASAY	4.58
TKYS	≤ 0.25
NHDM	≤ 0.25
KGIG	≤ 0.25
IWNF	≤ 0.25
ETES	≤ 0.25
IRLA	0.272
GMFY	≤ 0.25
FLEE	≤ 0.25
PCYL	≤ 0.25
